Assay [1] is described as follows: qHTS assay to identify small molecule antagonists of the sonic hedgehog signaling (Shh) pathway (AID 1259369). Further: nearly all actives have a fitted effect of over 45% in size. Further: potency means the concentration at half of the fitted maximal effect. The procedure, abridged:
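Stable Gli1-Luc reporter NIH/3T3 clone; quantitative HTS in stimulated mode with conditioned medium. Luminescence measured after 24hr compound treatment at 37 C.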

Assay [2] has as its target Estrogen receptor beta (Homo sapiens) (UniProt Q92731). Put plainly: qHTS assay to identify small molecule agonists of the estrogen receptor beta (ER-beta) signaling pathway (AID 1259377; active means well fitted activation curve with a large enough effect in the signal ratio in the repeat runs, not every such curve was filed as active; the % refers to the signal ratio). The procedure, abridged: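 ER-beta-UAS-bla HEK293T cells in medium with 2% charcoal-stripped FBS were exposed to compounds for 16 h at 37C. Beta-lactamase reporter activity was read as fluorescence after 2 h with LiveBLAzer B/G FRET substrate at room temperature.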

Assay [3] has the same target. The experiment in a line: qHTS assay to identify small molecule antagonists of the estrogen receptor beta (ER-beta) signaling pathway (AID 1259378; active means well fitted inhibition curve with a large enough effect in the signal ratio in the repeat runs, not every such curve was filed as active; the % refers to the signal ratio; further: potency means the concentration at half of the fitted maximal effect). The procedure, abridged: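 ER-beta-UAS-bla HEK293T (GripTite) cells in 2% charcoal-stripped FBS medium were preincubated 6 hr at 37C, dosed with compound, then stimulated with 1 nM E2 (final) for 16 hr; beta-lactamase reporter read by B/G FRET fluorescence after 2 hr substrate loading.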
(qHTS replaces the single test concentration by a dilution series.)

Assay [4] is described as follows: qHTS assay to identify small molecule agonists of the androgen receptor (AR) signaling pathway in the presence of an antagonist - cell viability counter screen (AID 1259379; active means well fitted curve in the direction sought with a large enough effect in the repeat runs; an effect the other way counts as inactive or inconclusive; further: nearly all actives have a fitted effect of over 25% in size; further: potency means the concentration at half of the fitted maximal effect). The procedure, abridged: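 Nilutamide-containing (3.0uM final) MDA-kb2 cultures, 3,000 cells/well, were treated with compounds across 15 concentrations. After 16 hr at 37C with no CO2, cell viability was determined by CellTiter-Fluor fluorescence in the luciferase assay wells.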

The nature of assay [5]: qHTS assay to identify small molecule agonists of the estrogen receptor beta (ER-beta) signaling pathway - cell viability counter screen (AID 1259380; active means well fitted curve in the direction sought with a large enough effect in the repeat runs; an effect the other way counts as inactive or inconclusive; further: nearly all actives have a fitted effect of over 30% in size; further: potency means the concentration at half of the fitted maximal effect). The procedure, abridged:
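Steps: plate ER-beta-UAS-bla HEK293T cells, rest 6 hr; add compounds in DMSO; incubate 16 hr at 37C, 5% CO2; add FRET substrate 2 hr; add CellTiter-Glo, wait 30 min at room temperature; read luminescence.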

The nature of assay [6]: qHTS assay to identify small molecule antagonists of the estrogen receptor beta (ER-beta) signaling pathway - cell viability counter screen (AID 1259382; active means well fitted curve in the direction sought with a large enough effect in the repeat runs; an effect the other way counts as inactive or inconclusive; further: series mostly up to about 92 µM; nearly all actives have a fitted effect of over 55% in size). A digest of the protocol:
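Viability is scored by CellTiter-Glo luminescence (30 min, room temperature) in ER-beta-UAS-bla HEK293T wells already read for reporter fluorescence. Compound exposure lasts 16 hr at 37C alongside 1nM 17-beta-estradiol in charcoal-stripped serum medium.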

Assay [7] concerns the target Estrogen receptor (Homo sapiens) (UniProt P03372). Put plainly: qHTS assay to identify small molecule agonists of the estrogen receptor alpha (ER-alpha) signaling pathway in the presence of an antagonist (AID 1259383). Further: top concentration of the series differs between compounds; nearly all actives have a fitted effect of over 15% in size. The procedure, abridged:
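Readout was ERE-driven luciferase luminescence in VM7Luc4E2 cells, which express full-length ER-alpha endogenously. Compounds were tested at 15 concentrations for 22hr alongside 10.0nM ICI-182,780 (final concentration).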

Assay [8] can be described thus: qHTS assay to identify small molecule agonists or antagonists of the thyroid stimulating hormone receptor (TSHR) signaling pathway - wild type cell line counter screen (AID 1259384). A digest of the protocol: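 Wild-type HEK293 cells were plated 18 h at 37 C/5% CO2, pin-dosed with compound plus Ro20-1724 medium, held 30 min at room temperature, then given cAMP-d2 and anti-cAMP-cryptate; fluorescence was read after 1 h. Fifteen concentrations, triplicate.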

Assay [9] has as its target Thyrotropin receptor (Homo sapiens) (UniProt P16473). The experiment in a line: qHTS assay to identify small molecule antagonists of the thyroid stimulating hormone receptor (TSHR) signaling pathway (AID 1259385). Further: nearly all actives have a fitted effect of over 20% in size. A digest of the protocol: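 TSHR-HEK293 cells were plated and held 18 h at 37C/5% CO2, then given compound plus Ro20-1724 and stimulated with TSH at 1.5 ng/mL final. After 30 min at room temperature, cAMP was detected with cAMP-d2/anti-cAMP-cryptate (1 h) by fluorescence.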

Assay [10] deals with Androgen receptor (Homo sapiens) (UniProt P10275). The experiment in a line: qHTS assay to identify small molecule agonists of the androgen receptor (AR) signaling pathway in the presence of an antagonist (AID 1259381). Further: nearly all actives have a fitted effect of over 15% in size. A digest of the protocol: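 Reporter-gene luminescence from MDA-kb2 cells exposed 16hr at 37C (0% CO2) to 15-point compound titrations with 3.0uM final nilutamide as AR antagonist.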

Values joined by “and” are separate entries in the source; they are usually repeats but may differ in a detail not shown here. Equal values may be shown once. Records with an inconclusive call do not appear. Active and inactive are the calls of the source. Unless noted, the call rests on the fitted dose curve.

Chain of Estrogen receptor (Homo sapiens) (P03372 whole entry, looked up): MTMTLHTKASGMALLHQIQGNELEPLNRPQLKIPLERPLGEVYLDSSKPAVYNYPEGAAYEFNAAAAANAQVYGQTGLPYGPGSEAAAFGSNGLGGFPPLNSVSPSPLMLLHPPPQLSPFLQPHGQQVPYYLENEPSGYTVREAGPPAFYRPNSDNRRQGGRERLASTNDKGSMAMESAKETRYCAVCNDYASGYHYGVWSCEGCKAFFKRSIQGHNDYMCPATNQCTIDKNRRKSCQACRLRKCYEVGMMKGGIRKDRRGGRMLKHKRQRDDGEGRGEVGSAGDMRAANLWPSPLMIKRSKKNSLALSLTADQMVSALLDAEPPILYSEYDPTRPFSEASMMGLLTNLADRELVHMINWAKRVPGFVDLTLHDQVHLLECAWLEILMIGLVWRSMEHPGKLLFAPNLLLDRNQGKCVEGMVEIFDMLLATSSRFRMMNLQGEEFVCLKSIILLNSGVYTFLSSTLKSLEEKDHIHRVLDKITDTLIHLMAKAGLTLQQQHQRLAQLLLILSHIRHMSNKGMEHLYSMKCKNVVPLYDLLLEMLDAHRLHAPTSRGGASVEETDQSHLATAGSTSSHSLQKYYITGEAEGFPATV
Chain of Thyrotropin receptor (Homo sapiens) (P16473 whole entry, looked up): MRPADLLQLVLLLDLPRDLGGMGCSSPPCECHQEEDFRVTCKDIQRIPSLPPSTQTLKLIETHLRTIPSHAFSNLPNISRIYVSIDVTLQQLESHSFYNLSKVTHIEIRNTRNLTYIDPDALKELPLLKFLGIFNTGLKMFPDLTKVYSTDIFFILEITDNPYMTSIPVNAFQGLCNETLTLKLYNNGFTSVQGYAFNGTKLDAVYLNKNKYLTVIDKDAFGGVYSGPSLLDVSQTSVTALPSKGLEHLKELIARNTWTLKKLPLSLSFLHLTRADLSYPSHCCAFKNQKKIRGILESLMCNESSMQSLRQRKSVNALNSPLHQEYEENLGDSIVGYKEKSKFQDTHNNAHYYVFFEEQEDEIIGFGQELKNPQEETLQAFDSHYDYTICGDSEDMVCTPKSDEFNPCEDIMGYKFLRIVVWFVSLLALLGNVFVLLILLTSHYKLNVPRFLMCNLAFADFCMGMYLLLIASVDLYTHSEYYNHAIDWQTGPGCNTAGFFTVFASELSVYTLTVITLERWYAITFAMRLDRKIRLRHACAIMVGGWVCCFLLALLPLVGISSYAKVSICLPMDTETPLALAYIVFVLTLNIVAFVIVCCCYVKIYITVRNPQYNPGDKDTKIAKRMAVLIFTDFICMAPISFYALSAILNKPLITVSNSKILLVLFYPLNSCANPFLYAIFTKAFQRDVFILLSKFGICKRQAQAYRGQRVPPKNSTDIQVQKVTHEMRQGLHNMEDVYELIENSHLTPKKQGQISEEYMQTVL
Chain of Androgen receptor (Homo sapiens) (P10275 whole entry, looked up): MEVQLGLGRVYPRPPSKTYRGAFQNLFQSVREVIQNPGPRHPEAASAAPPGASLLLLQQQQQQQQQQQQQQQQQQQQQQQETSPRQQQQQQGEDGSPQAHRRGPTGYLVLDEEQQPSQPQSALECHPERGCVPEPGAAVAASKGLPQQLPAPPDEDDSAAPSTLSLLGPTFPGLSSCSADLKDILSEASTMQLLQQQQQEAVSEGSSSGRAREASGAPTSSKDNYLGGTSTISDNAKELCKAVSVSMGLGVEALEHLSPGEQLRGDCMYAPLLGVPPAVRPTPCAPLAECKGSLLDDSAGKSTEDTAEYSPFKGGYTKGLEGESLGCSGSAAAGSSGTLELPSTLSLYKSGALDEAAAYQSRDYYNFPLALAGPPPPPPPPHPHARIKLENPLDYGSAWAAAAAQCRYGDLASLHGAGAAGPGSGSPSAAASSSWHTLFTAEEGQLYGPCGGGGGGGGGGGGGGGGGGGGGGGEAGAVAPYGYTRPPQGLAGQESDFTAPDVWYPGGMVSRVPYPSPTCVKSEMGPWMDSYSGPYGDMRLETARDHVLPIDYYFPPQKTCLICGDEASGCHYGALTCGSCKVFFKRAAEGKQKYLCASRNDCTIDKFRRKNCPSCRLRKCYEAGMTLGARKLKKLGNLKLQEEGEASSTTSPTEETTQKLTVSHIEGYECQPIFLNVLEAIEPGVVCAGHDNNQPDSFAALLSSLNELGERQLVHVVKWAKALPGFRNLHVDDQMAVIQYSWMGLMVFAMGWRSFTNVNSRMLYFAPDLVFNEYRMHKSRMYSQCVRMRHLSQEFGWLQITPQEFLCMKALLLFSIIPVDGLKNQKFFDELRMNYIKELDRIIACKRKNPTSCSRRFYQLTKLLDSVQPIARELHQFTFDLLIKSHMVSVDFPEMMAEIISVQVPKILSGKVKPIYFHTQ
Chain of Estrogen receptor beta (Homo sapiens) (Q92731 whole entry, looked up): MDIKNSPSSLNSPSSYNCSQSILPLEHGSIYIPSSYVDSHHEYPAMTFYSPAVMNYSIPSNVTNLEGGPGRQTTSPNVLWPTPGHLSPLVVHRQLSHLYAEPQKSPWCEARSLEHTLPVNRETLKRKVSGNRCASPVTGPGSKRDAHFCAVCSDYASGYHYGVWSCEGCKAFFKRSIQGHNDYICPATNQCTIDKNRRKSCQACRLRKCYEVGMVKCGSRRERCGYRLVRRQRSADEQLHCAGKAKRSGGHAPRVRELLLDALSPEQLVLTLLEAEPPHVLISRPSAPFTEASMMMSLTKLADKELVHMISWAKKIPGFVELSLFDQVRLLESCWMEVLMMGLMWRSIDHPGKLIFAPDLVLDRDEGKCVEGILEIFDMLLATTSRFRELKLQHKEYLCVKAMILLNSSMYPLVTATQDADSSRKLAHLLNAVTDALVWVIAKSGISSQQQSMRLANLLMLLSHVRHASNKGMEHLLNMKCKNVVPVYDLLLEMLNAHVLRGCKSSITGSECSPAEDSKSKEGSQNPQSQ

Turning to `CC1(C)C(C=C(Cl)Cl)C1C(=O)OC(C#N)c1ccc(F)c(Oc2ccccc2)c1` (centres undefined), the Potency entry in [1], in assay [2], in assay [3], in [4], in assay [5] and in assay [6] was “inactive” throughout. The Potency entry in [7], in assay [8] and in [9] was “inactive” throughout.
For `C#CC1(O)CCCCC1`, the Potency result in assay [1], in [2], in assay [3], in [4], in [5] and in assay [6] was “inactive” in each case. For the same compound, the Potency entry in [8] and in [9] was “inactive” throughout.
Turning to `CNC(=O)Oc1cc(C)cc(C(C)C)c1`, the Potency result in [1], in assay [2], in assay [3], in assay [4], in [6] and in assay [7] was “inactive” each time.
Consider `[O]=[Cr][O][Cr]=[O]`, for which the Potency result in [1], in assay [2], in [3], in assay [4], in assay [5] and in [6] was “inactive” each time. Besides, the Potency result in assay [7] is “inactive”.
Consider `COc1ccc(Cc2nccc3cc(OC)c(OC)cc23)cc1OC`, for which the Potency was 1.88 µM (active) in assay [1] and 18.8 µM (active) in assay [4]. Moreover, the Potency result in assay [2], in assay [3], in [5], in [10], in assay [6] and in assay [8] was “inactive” in each case. Further, the Potency entry in assay [9] was “inactive”.
As for `CCOC(=O)Cc1ccccc1`, the Potency entry in assay [1], in [2], in assay [3], in assay [4], in assay [5] and in assay [10] was “inactive” in each case. Also, the Potency entry in assay [6], in [7], in assay [8] and in assay [9] was “inactive” in each case.
For the compound `CSC1=N[C@@](C)(c2ccccc2)C(=O)N1Nc1ccccc1`, the Potency is 2.43 µM (active) in assay [1], 27.3 µM (active) in assay [3] and 30.6 µM (active) in [4]. Also, the Potency entry in [2] and in assay [6] was “inactive” each time.
On to `N#Cc1ccc(N(CC(N)=O)CC(F)(F)F)cc1C(F)(F)F`, for which the Potency entry in assay [1], in assay [2], in [3], in assay [4], in assay [5] and in assay [6] was “inactive” throughout. Further, the Potency entry in assay [7], in assay [8] and in assay [9] was “inactive” in each case.
Turning to `O=C(O)CCCCCCNC1c2ccccc2CCc2ccccc21`, the Potency result in assay [1], in [2], in [3], in assay [4], in assay [5] and in assay [6] was “inactive” each time. Moreover, the Potency entry in assay [7], in assay [8] and in assay [9] was “inactive” throughout.
Turning to `O=C(N[C@@H]1N=C(c2ccccc2F)c2cccc3c2N(CC3)C1=O)c1cc2ccccc2[nH]1`, the Potency entry in assay [1], in [2], in [3], in assay [4], in [5] and in [6] was “inactive” each time. In addition, the Potency result in assay [8] and in assay [9] was “inactive” throughout.
Consider `O=Cc1ccccc1`, for which the Potency result in assay [1], in assay [2], in [3], in assay [4], in [5] and in assay [6] was “inactive” in each case. The Potency result in [8] and in assay [9] was “inactive” in each case.
Turning to `CC1CN1` (centres undefined), the Potency result in assay [1], in assay [2], in assay [3], in assay [4], in assay [5] and in assay [6] was “inactive” in each case. In addition, the Potency result in assay [7], in [8] and in [9] was “inactive” in each case.
For `COP(=S)(NC(C)C)Oc1ccc(C)cc1[N+](=O)[O-]` (centres undefined), the Potency result in assay [1], in assay [2], in [4], in [5], in assay [6] and in assay [7] was “inactive” throughout. Besides, the Potency result in assay [8] and in assay [9] was “inactive” throughout. In addition, the Potency in assay [3] was 30.6 µM (active).
In the case of `CC(=O)C(Cl)C(=O)N(C)C` (centres undefined), the Potency result in [1], in [2], in assay [3], in [4], in [5] and in assay [6] was “inactive” throughout. Besides, the Potency result in assay [7], in assay [8] and in assay [9] was “inactive” throughout.
For `OCC(Br)CBr` (centres undefined), the Potency result in assay [1], in assay [2], in assay [3], in assay [4], in [5] and in assay [6] was “inactive” each time. Besides, the Potency entry in [7], in assay [8] and in assay [9] was “inactive” each time.
With `Cc1ccn2nc(S(=O)(=O)Nc3c(F)cccc3F)nc2n1`, the Potency entry in assay [1], in assay [2], in [3], in assay [4], in assay [5] and in [6] was “inactive” throughout. Besides, the Potency entry in [8] and in assay [9] was “inactive” in each case.
Regarding `C#CCO`, the Potency result in assay [1], in assay [2], in [3], in [4], in [5] and in assay [6] was “inactive” throughout. Besides, the Potency result in [7] and in assay [8] was “inactive” throughout.
On to `ClSC(Cl)(Cl)Cl`, for which the Potency result in assay [1], in assay [2], in [3], in assay [4], in assay [5] and in assay [6] was “inactive” in each case. Also, the Potency entry in assay [7], in assay [8] and in assay [9] was “inactive” throughout.
With `CC(Cl)CCl` (centres undefined), the Potency result in assay [1], in assay [2], in [3], in [4], in assay [5] and in assay [6] was “inactive” in each case. Besides, the Potency result in [7], in assay [8] and in [9] was “inactive” each time.
Regarding `CCC(C)Br` (centres undefined), the Potency result in [1], in assay [2], in assay [3], in assay [4], in assay [5] and in assay [6] was “inactive” throughout. Further, the Potency entry in [8] and in assay [9] was “inactive” in each case.
For the compound `[O-][Cl+3]([O-])([O-])O`, the Potency entry in assay [1], in assay [2], in assay [3], in assay [4], in assay [5] and in assay [6] was “inactive” each time.
In the case of `CC(C)N(C(=O)CCl)c1ccccc1`, the Potency in assay [1] was 12.2 µM (active) and 9.69 µM (active); in assay [3], 9.69 µM (active); in assay [4] it was 54.5 µM (active); in assay [5], 54.5 µM (active) and 27.3 µM (active). The Potency entry in assay [2], in assay [10], in [7], in assay [8] and in assay [9] was “inactive” each time.
On to `CCN(CC)CCN1C(=O)CN=C(c2ccccc2F)c2cc(Cl)ccc21`, for which the Potency entry in assay [1], in [2], in assay [3], in assay [4], in [5] and in assay [6] was “inactive” in each case. For the same compound, the Potency result in assay [7], in [8] and in assay [9] was “inactive” throughout.
Take `CNC(=O)CSP(=O)(OC)OC`: the Potency entry in assay [1], in [2], in assay [3], in assay [4], in assay [5] and in [6] was “inactive” in each case. Moreover, the Potency result in assay [7], in assay [8] and in [9] was “inactive” in each case.
For `O=NN(CCO)CCO`, the Potency result in assay [1], in [2], in [3], in [4], in assay [5] and in [10] was “inactive” each time. In addition, the Potency entry in assay [6], in assay [7], in assay [8] and in assay [9] was “inactive” in each case.

The record behind these values is PubChem BioAssay (Tox21).
